Most compounds without a hit are left out; they make up all but 0.63% or so of the library.
Platelet DG rel: inhibitors of platelet dense granule secretion, primary screen, cell-based, MLPCN, human platelets; human platelet-rich plasma, SFLLRN dense granule ATP release, luminescence; inhibition, %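 (compounds screened at 7.5 µM in platelet-rich plasma)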; actives 0.22% (n = 300,000);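 active means mean replicate score, as percent of positive control, at or above 50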
NTR1 agonist: agonists of human NTR1, primary screen, imaging, U2OS cells, beta-arrestin-GFP, high content. NTR1-U2OS beta-arrestin-GFP spot imaging, agonist mode. activation, % at 20 µM. actives 0.17% (n = 330,000). AID 493036, 2011;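 active means activation at or above 40% of the spot to cytoplasm intensity ratio, with at least 20 cells analyzed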;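 further: 0% = DMSO without peptide and 100% = 100 nM NTR1 peptide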
Target sequence (P30989 whole entry, looked up): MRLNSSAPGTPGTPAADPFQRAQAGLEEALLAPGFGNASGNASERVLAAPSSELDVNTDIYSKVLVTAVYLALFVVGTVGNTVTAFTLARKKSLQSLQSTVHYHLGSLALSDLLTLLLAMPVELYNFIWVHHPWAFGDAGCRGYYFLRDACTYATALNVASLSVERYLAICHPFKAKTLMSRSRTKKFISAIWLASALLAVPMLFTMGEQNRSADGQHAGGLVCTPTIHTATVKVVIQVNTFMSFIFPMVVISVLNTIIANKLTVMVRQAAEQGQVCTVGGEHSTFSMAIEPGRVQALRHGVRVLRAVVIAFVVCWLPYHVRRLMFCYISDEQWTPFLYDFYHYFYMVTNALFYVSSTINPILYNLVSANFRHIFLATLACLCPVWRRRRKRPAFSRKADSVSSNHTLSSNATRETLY
HIF act: HIF pathway transcriptional activators, primary screen, cell-based, U2OS HRE-luciferase, luminescence; U2OS HRE-luciferase reporter; normalized: DMSO 0%, desferrioxamine 100%; actives 0.32% (n = 300,000); activation, % at 7.5 µM (by protocol);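 active means mean activation of at least 10% of the iron chelator positive control signal, with at least half of replicates also reaching 10%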
NTR1 ag confirm: NTR1 agonists, single-dose retest, confirmation, imaging, U2OS cells, beta-arrestin-GFP, single concentration. activation, % at 20 µM. NTR1-U2OS beta-arrestin-GFP translocation imaging. actives 38% (n = 480). AID 504550, 2011. shares compounds with NTR1 agonist;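 active means mean activation at 20 µM of at least 40%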;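 further: 0% = DMSO without peptide and 100% = 100 nM NTR1 peptide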
* = called active by the depositor; . = no result shown.

SMILES	Platelet DG rel	NTR1 agonist	HIF act	NTR1 ag confirm
COC(=O)CSc1nc(N)c2c3c(sc2n1)C(c1ccccc1)SC(c1ccccc1)C3 (stereo not given)	6.0	49.9*	0.1	32.2
CNC(=O)c1cc(Oc2ccc(NC(=O)Nc3ccc(Cl)c(C(F)(F)F)c3)cc2)ccn1	.	43.1*	.	47.8*
COc1ccc(CC(=O)Nc2cccc(-c3nnc(-c4cccc(C)c4)o3)c2)cc1OC	7.9	40.7*	1.4	57.8*
Cc1cccc(NC(=O)c2nc[nH]c2C(=O)N[C@@H](C)C(=O)OC(C)(C)C)c1	0.6	11.7	0.0	.
O=C(Nc1ccccc1F)c1cc2c(s1)-c1ccccc1S(=O)(=O)C2	4.9	1.9	0.0	.
[O-]/[N+](=C\c1ccco1)c1ccc(Cl)cc1	15.3	-1.0	3.5	.
COc1ccc(C(=O)/C=C/C(=O)N(CC(=O)NC2CCCCC2)Cc2ccccc2)c(O)c1	6.4	.	-8.4	.
CC[C@]12c3[nH]c4ccc(Cl)cc4c3CCN1C(=O)[C@@H](CC(=O)NCCCn1ccnc1)C[C@@H]2C(=O)N1CCN(C(=O)C2CC2)CC1	.	-1.3	.	.
COc1ccc(C2CC(c3ccccc3)=NN2c2ccc(C(N)=O)cc2)cc1 (stereo not given)	-7.1	41.0*	0.3	20.3
CCCOc1ccc(/C(CC)=N/NC(=O)C2(C)CC2(Br)Br)cc1 (stereo not given)	0.5	42.0*	0.1	23.5
CCCCCCCCCCOC(=O)Cn1c(COc2ccc(OC)cc2)[n+](C)c2ccccc21	4.9	49.6*	1.3	65.3*
CC(C)c1nnc(NC(=O)CCC(=O)NC2CCCCCC2)s1	-5.9	0.0	0.0	.
COc1ccc(NC(=O)N2CCc3cc(OC)c(OC)cc3C2)cc1	-1.0	0.2	-2.0	.
COC(=O)C1=C(C)N(Cc2cccnc2)C(=O)/C1=C\c1sccc1C	13.1	3.1	-0.7	.
COc1cc(C(=O)N/N=C/c2cccc(Oc3ccccc3)c2)ccc1O	-1.9	0.3	-0.4	.
NC(=S)N=Nc1c(O)[nH]c2ccccc12	9.8	0.3	-0.2	.
N/C(=N\OC(=O)c1ccc(=O)n(Cc2ccccc2)c1)c1ccccn1	0.6	1.1	1.6	.
O=C(Nc1cc(S(=O)(=O)N2CCOCC2)ccc1N1CCCC1)c1ccc(F)cc1	.	-2.6	.	.
Cc1cccc(-c2nc(Nc3cccc(O)c3)c3ccccc3n2)c1	-6.1	53.2*	-9.0	26.6
Oc1ccc(C2=NN(c3ccccc3)C(c3ccc(F)cc3)C2)cc1 (stereo not given)	18.5	60.7*	0.3	11.2
Cc1ccc(NC(=O)c2ccc(Nc3c([N+](=O)[O-])cc([N+](=O)[O-])cc3[N+](=O)[O-])cc2)cc1	0.6	46.1*	2.0	21.5
COc1cc2ccccc2cc1C(=O)NC(=S)Nc1nnn(C)n1	19.1	2.1	0.0	.
O=C(CSc1nc2ncc(Br)cc2[nH]1)c1ccc([N+](=O)[O-])cc1	0.9	2.7	-0.1	.
O=C(CC1Nc2ccccc2NC1=O)Nc1cc(Cl)cc(Cl)c1 (stereo not given)	3.7	72.7*	0.0	53.5*
CO/N=C/NC(=O)NOCc1ncc(C(F)(F)F)cc1Cl	-3.1	0.4	-1.9	.
SMILES	Platelet DG rel	NTR1 agonist	HIF act	NTR1 ag confirm
COc1ccc(C2CC(c3ccccc3)=NN2c2ccc(S(N)(=O)=O)cc2)cc1 (stereo not given)	-10.7	22.7	0.1	.
CCOC(=O)c1ccc(NC(=O)c2nc[nH]c2C(=O)N[C@@H](C)C(=O)OC(C)(C)C)cc1	8.3	42.6*	0.8	39.7
N#Cc1ccccc1S(=O)(=O)N1CCN(C(=O)C2CCC2)CC1	-9.0	0.9	-0.4	.
O=C(NCc1ccncc1)c1cc(S(=O)(=O)N2CCOCC2)c(Cl)cc1Cl	3.3	-1.0	0.0	.
CS(=O)(=O)N(CC(=O)Nc1ccccc1C(=O)N1CCOCC1)c1ccc2c(c1)OCO2	10.2	-0.3	.	.
CCc1ccccc1NC(=O)CCNS(=O)(=O)c1cc(Br)cnc1N	-8.7	-1.2	0.1	.
O=C(Nc1ccc(N2CCN(C(=O)c3ccco3)CC2)c(Cl)c1)c1cc2ccccc2o1	-12.9	42.1*	0.9	63.4*
